HEK cytotox – cytotoxic compounds in HEK 293 cells; Potency, µM (highest dose often 115 µM), without a hit: at the highest dose activity change, negative = cytotoxicity, most hits filed as inhibitors; 94,000 tested, 6.6% active; HEK 293 viability, ATP luminescence (CellTiter-Glo), 48-72 h; note: nearly all actives have a fitted effect of over 60% in size
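Pintool-delivered compounds were incubated with HEK 293 cells (250 cells/well) at 37 degree Celsius for 48 or 72 hr. ATP-dependent luminescence (CellTiter-Glo) then reported remaining viable cells.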
Luciferase inh – blocks purified firefly luciferase enzyme activity; P08659; purified P. pyralis luciferase, luminescence, biochemical; Potency, µM (highest dose often 115 µM), most hits filed as inhibitors; 76,000 tested, 2.5% active; AID 1347043; note: nearly all actives have a fitted effect of over 65% in size
Target sequence (P08659 whole entry, looked up): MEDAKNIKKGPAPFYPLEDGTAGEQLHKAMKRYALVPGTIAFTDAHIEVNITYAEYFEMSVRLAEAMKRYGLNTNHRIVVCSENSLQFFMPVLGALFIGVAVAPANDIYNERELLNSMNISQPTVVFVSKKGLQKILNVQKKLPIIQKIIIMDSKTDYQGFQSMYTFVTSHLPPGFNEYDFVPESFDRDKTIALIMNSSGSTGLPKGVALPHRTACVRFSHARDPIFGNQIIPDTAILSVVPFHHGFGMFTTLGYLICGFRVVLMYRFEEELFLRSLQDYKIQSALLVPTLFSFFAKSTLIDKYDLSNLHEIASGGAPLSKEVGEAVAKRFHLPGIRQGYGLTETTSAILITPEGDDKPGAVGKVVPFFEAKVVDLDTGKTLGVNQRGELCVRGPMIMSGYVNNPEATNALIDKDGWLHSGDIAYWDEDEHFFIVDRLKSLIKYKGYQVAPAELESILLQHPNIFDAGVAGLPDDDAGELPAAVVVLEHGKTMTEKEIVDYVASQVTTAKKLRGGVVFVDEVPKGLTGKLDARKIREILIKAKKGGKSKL
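Cell-free enzyme assay, 10nM P. pyralis luciferase, luciferin and ATP each at 10uM. Inhibition profiled over a 6-point titration, read as luminescence.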
GPT2 inh – blocks human glutamate pyruvate transaminase 2; Q8TD30; Recombinant GPT2, coupled pyruvate oxidase/HRP Amplex Red fluorescence; Potency, µM (series often up to 57.7 µM), for the others: top-dose activity change, negative = inhibition, most hits filed as inhibitors; 100,000 tested, 0.25% active; AID 1671188; note: nearly all actives have a fitted effect of over 60% in size
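Fluorescence read-out: pyruvate from GPT2 turnover coupled to pyruvate oxidase, HRP and Amplex Red (0.2mM ThPP, 0.2U/mL PO and HRP, 50uM Amplex final). Substrates 250uM a-KG, 2mM L-alanine; enzyme 10ng/uL; 30 min RT.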
hNpr1 antagonist – antagonists of human natriuretic peptide receptor Npr1. P16066. HEK293 hNpr1 GloSensor cGMP, ANP-stimulated luminescence. Potency, µM (doses to about 46.3 µM), inactives show top-dose activity change, negative = inhibition, hits mostly inhibitors. 76,000 tested, 1.6% active. AID 1347048; calls by dose curve; note: nearly all actives have a fitted effect of over 60% in size
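HEK293 cells stably expressing human Npr1 and cGMP GloSensor pGS-40F, loaded 2 h with 2% GloSensor reagent, given compound 30 min at room temperature. Luminescence read before and 20 min after 0.1 nM hNppA.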
NIH3T3 tox – cytotoxic compounds in NIH 3T3 cells; NIH 3T3 viability, CellTiter-Glo ATP luminescence, 48-72 h; Potency, µM (highest dose often 96.7 µM), for inactives: top-dose activity change, negative = cytotoxicity, usual class: inhibitors; 94,000 tested, 4.3% active; note: nearly all actives have a fitted effect of over 55% in size
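Cells were seeded at 400 per well, treated with pin-transferred compound, and kept 48 or 72 hr at 37 °C before CellTiter-Glo addition and luminescence imaging of cellular ATP.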
An asterisk follows results filed as active; i = inactive; u = inconclusive; x = not tested or not shown; [ ] = another dose, or the depositor's remark. This is a sample that favours compounds with a hit; in the whole collection about 10% have one here. Unless noted, calls come from the whole dose curve; as a rule, active = well fitted curve in the direction sought with a large enough effect; inconclusive = small, poorly fitted or top-dose-only effect, or another doubt; inactive = no such curve, though single readings can be large; an effect the other way counts as inactive or inconclusive. % is set by controls: 0 for no effect and ±100 for the full control effect; potency is the fitted concentration of half-maximal effect.

SMILES | HEK cytotox | Luciferase inh | GPT2 inh | hNpr1 antagonist | NIH3T3 tox
COc1cccc(-c2nc3c([nH]2)CN(c2cc(C4CC4)ncn2)CC3)c1 | 35µM* | 25µM* | -6%[11.5 µM] | u | u
CSc1cccc(NC(=O)N2CCC3(CCC(=O)N(C4CC4)C3)CC2)c1 | -28% | i | -7% | 2% | u
COc1ccccc1-c1cccc(C(=O)N2CCC[C@H]2C(=O)NCc2ccc(F)cc2)c1 | u | x | i | x | u
N#Cc1cccc(-c2ccnc(N[C@H]3CO[C@H]4[C@@H]3OC[C@H]4OC(=O)Nc3cccc4ccccc34)n2)c1 | 22µM* | i | u | -29% | u
Cc1ccc(NC(=O)c2cc3n(n2)CC(c2ccc4c(c2)OCO4)OC3)cc1F (centres undefined) | 40µM* | i | i | u | -26%
Cc1ccc2nc3n(c2c1)[C@@H](CNS(=O)(=O)Cc1ccccc1)COC3 | u | i | -4%[88.5 µM] | u | u
CCCn1nccc1C(=O)NCc1cccnc1Oc1ccc(C)nc1 | 3% | i | 3%[11.5 µM] | -2% | -18%
CC1=C[C@@H](CNC(=O)C(C)(C)C)[C@H](C(C)C)C[C@H]1Cc1nnc(-c2ccncc2)o1 | 79µM* | i | 0%[88.5 µM] | -29%[70.6 µM] | -20%[174 µM]
CCN(CC)C(=O)CCc1c(C)nn(-c2ccc(F)cc2)c1Oc1ccccc1C | u | i | i | -21% | 40µM*
CNC(=O)CCn1ncc2cc(OCc3ccccc3-c3cncc(OC)c3)ccc21 | 79µM* | 22µM* | 4%[88.5 µM] | -11%[70.6 µM] | u
Cc1cccc(OCCc2noc(C3CCN(C(=O)c4n[nH]c(=O)c5ccccc45)C3)n2)c1 (centres undefined) | u | i | i | -22% | u
CC1CCN(C(=O)c2cc3c(s2)CCN(C(=O)c2ccc(Cl)cc2)C3)CC1 | 40µM* | i | -14% | -14% | u
COc1ccccc1-c1cccc(CN2CCC(NC(=O)NC3CCCC3)CC2)c1 | 40µM* | x | -5% | x | 28µM*
Cc1nc2c(c(-c3ccc(O)cc3)n1)CN(Cc1ccc(C(F)(F)F)cc1)CC2 | u | i | i | -1% | -31%
CN(C)CCCC(=O)N1Cc2ccccc2CC2(CCCCN2Cc2ccccc2)C1 (centres undefined) | 79µM* | x | i | x | u
O=C(C1CCCN1[S+](=O)([O-])c1cccc(C(F)(F)F)c1)N1CCC(c2ccccc2)CC1 (centres undefined) | 25µM* | x | -3% | x | 35µM*
O=C1COCC2(CN1Cc1cccc(OC(F)(F)F)c1)CN(c1ccccc1F)C2 | 89µM* | i | -18%[88.5 µM] | 0%[70.6 µM] | 89µM*
COc1ccc(CNC(=O)C2CCCCN2Cc2ccc(-c3ccsc3)cc2)cc1OC (centres undefined) | 40µM* | x | -11% | x | u
CC(C)N1CCN(C(=O)c2csc(N3CCN(c4cccc(Cl)c4)CC3)n2)CC1 | u | i | -6% | -25% | u
CCCc1nc(NCc2ccc(-c3noc(C)n3)cc2)c2cnn(C)c2n1 | 18µM* | i | -1% | 11µM* | u
COc1ccccc1-c1ccc(CN2CCC(NC(=O)Nc3ccccc3F)C2)cc1 (centres undefined) | 28µM* | x | x | x | 16µM*
O=C(c1ccccc1Cl)N1CCC(n2cc(-c3nc(-c4ccccc4)no3)nn2)CC1 | u | i | i | u | -24%
COC1C(=O)N(CC2CC2)C12CCN(C(=O)c1ccc(C)s1)CC2 (centres undefined) | -24% | i | -1% | 8% | -13%
O=C(c1cc(F)ccc1F)N1CCCC2(C1)NC(=O)N(Cc1cccc(Cl)c1)C2=O (centres undefined) | u | i | -9% | u | -26%
Cc1cc(F)ccc1OC1CN(Cc2ccc(C(F)(F)F)cc2)C1 | 100µM* | i | i | -21%[70.6 µM] | u
COc1ccc(C2Cn3nnc(-c4noc(COc5ccc(F)cc5)n4)c3CO2)cc1 (centres undefined) | u | i | 0% | 4% | -16%
O=C(Nc1ccc2ncnc(N3CCCC3)c2c1)c1cccc(Br)c1 | 18µM* | i | i | -29% | 14µM*
COc1ccccc1CC(=O)N1CCN(c2cc(-c3ccccc3)[nH]n2)CC1 | 22µM* | i | -6% | -14% | u
